Data published in PubChem BioAssay (EPA / NIEHS).
Several values for one entry are separate records, joined by “and”; a condition that tells them apart may be missing. Equal values may be shown once. Records with an inconclusive call do not appear. A structure can be active in one record and inactive in another. Activity calls are given as the source filed them. The calls were made as follows, unless noted: active = hit-call score of the fitted dose curve at least 0.9, where 1 is the maximum; inconclusive = response in the unintended direction; inactive = score below 0.9.

Assays:
[1] = molecular target: Estrogen receptor (Homo sapiens) (UniProt P03372); test: CCTE_Deisenroth_AIME_384WELL_LUC_Shift: CCTE's 384-well Estrogen Receptor Transactivation Assay with AIME metabolic competence data shift (ERTA luciferase; difference in metabolism positive and negative), Deisenroth Lab (AID 2284041; active = hit-call score of the fitted dose curve at least 0.9, where 1 is the maximum; inactive = score below 0.9;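 also: shift is response with S9 minus without S9 so positive means metabolism raised ER signal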)
How it was run: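 Test chemicals (0.002–200 uM, 10-point) were pre-incubated 2 h with alginate microspheres containing phenobarbital/beta-naphthoflavone-induced male Sprague Dawley rat liver S9 or water, then medium was transferred to VM7Luc4E2 cells for 24 h luciferase readout; shift = S9-positive minus S9-negative normalized response.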

[2] = molecular target: Estrogen receptor (Homo sapiens) (UniProt P03372); test: CCTE_Deisenroth_AIME_384WELL_LUC_Active: CCTE's 384-well Estrogen Receptor Transactivation Assay with AIME metabolic competence (ERTA luciferase; metabolism positive), Deisenroth Lab (AID 2284030)
How it was run: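 In this metabolism-positive format, a 2-hour exposure to alginate-immobilized rat S9 precedes a 24 hour luciferase transactivation readout in VM7Luc4E2 cells. Dosing spans 10 concentrations from 0.002 to 200 uM.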

[3] = molecular target: Estrogen receptor (Homo sapiens) (UniProt P03372); test: CCTE_Deisenroth_AIME_384WELL_LUC_Inactive: CCTE's 384-well Estrogen Receptor Transactivation Assay without AIME metabolic competence (ERTA luciferase; metabolism negative), Deisenroth Lab (AID 2284038);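 also: VM7Luc4E2 breast cells given medium preincubated 2 h with S9-free microspheres; hits raise estrogen receptor luciferase signal so potencies reflect agonists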
How it was run: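 VM7Luc4E2 ER transactivation, luciferase bioluminescence after 24 h, using medium pre-incubated 2 h with S9-free alginate microspheres. Concentrations 0.002–200 uM; gain of signal fitted relative to 17beta-estradiol.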

[4] = CCTE_Deisenroth_AIME_384WELL_CTox_Inactive: Cytotoxicity Assessment (CTOX) in CCTE's 384-well Estrogen Receptor Transactivation Assay without AIME metabolic competence (metabolism negative), Deisenroth Lab (AID 2284039);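 also: cell viability via live-cell protease substrate cleaved to fluorescent probe; cells exposed 24 h to medium preincubated 2 h with alginate-water beads without S9; loss of fluorescence signal means loss of viability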
How it was run: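 Fluorescent protease-substrate viability readout after 24 h exposure of VM7Luc4E2 cells to conditioned medium. Chemicals (0.002–200 uM) first sat 2 h over alginate-water beads, no S9. Data fitted bidirectionally, loss of signal meaning viability loss.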

[5] = CCTE_Shafer_MEA_dev_firing_rate_mean: CCTE's Neural Network Formation Assay for Mean Firing Rate, Shafer Lab (AID 2284031; active = hit-call score of the fitted dose curve at least 0.9, where 1 is the maximum; inactive = score below 0.9;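 as to AC50: curve fitted for loss of firing so AC50 reflects decreased mean firing rate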)
How it was run: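 Steps: seed rat cortical cells (1.5 x 10^5/well) with laminin on PEI-coated MEA; dose day 0; record DIV 5/7/9/12, full media and compound exchange after DIV 5 and 9 recordings; compute well-mean firing rate AUC.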

[6] = CCTE_Shafer_MEA_dev_per_burst_spike_percent: CCTE's Neural Network Formation Assay for Percent of Spikes in a Burst, Shafer Lab (AID 2284032; active = hit-call score of the fitted dose curve at least 0.9, where 1 is the maximum; inactive = score below 0.9;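 as to AC50: fitted as a decrease in burst spike percentage below DMSO baseline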)
How it was run: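 Value is trapezoidal AUC over recordings on days 5, 7, 9 and 12 of the well-mean fraction of spikes falling in single-electrode bursts; rat cortical cultures exposed continuously from plating, treatment renewed DIV 5 and 9, fitted downward against DMSO.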

[7] = CCTE_Shafer_MEA_dev_burst_rate: CCTE's Neural Network Formation Assay for Burst Rate, Shafer Lab (AID 2284042; active = hit-call score of the fitted dose curve at least 0.9, where 1 is the maximum; inactive = score below 0.9)
How it was run: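 Exposure ran continuously over 12 days of network development in rat cortical cultures, with compound refreshed during full media changes on DIV 5 and 9. Single-electrode bursts per recording time, well-mean over active electrodes, trapezoidal AUC across days 5–12, fitted downward relative to DMSO.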

[8] = CCTE_Shafer_MEA_dev_bursting_electrodes_number: CCTE's Neural Network Formation Assay for Number of Bursting Electrodes, Shafer Lab (AID 2284043);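 as to AC50: potency is for loss of bursting electrodes relative to DMSO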
How it was run: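 Number of electrodes reaching ≥1 burst every 2 min was recorded at DIV 5, 7, 9 and 12 and collapsed as trapezoidal area under the curve. Cultures were rat cortical neurons on MEA plates, dosed continuously from plating with medium and treatment refreshed on DIV 5 and 9.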

[9] = CCTE_Shafer_MEA_dev_per_burst_interspike_interval: CCTE's Neural Network Formation Assay for Burst Interspike Interval, Shafer Lab (AID 2284044; active = hit-call score of the fitted dose curve at least 0.9, where 1 is the maximum; inactive = score below 0.9;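 as to AC50: potency for a decrease of within-burst interspike interval below DMSO level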)
How it was run: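 Developmental network-formation MEA in primary rat cortical cultures with exposure spanning days 0–12. Within-burst ISI is averaged per well and integrated across recording days by area under the curve, with DMSO as negative control baseline.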

[10] = CCTE_Shafer_MEA_dev_burst_duration_mean: CCTE's Neural Network Formation Assay for Mean Burst Duration, Shafer Lab (AID 2284045; active = hit-call score of the fitted dose curve at least 0.9, where 1 is the maximum; inactive = score below 0.9;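 as to AC50: curve fitted for loss meaning shorter burst duration than DMSO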)
How it was run: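 Mean single-electrode burst duration (first to last spike), averaged over bursting electrodes per well, then integrated as area-under-curve across recordings at days 5, 7, 9 and 12. Rat cortical cultures on MEAs, compound present from plating, refreshed at feeds.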

[11] = CCTE_Shafer_MEA_dev_interburst_interval_mean: CCTE's Neural Network Formation Assay for Mean Interburst Interval, Shafer Lab (AID 2284046; active = hit-call score of the fitted dose curve at least 0.9, where 1 is the maximum; inactive = score below 0.9;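 also: well-mean interburst interval of bursting electrodes as AUC over four recording days; curve fitted for decrease in interburst interval relative to DMSO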)
How it was run: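 Primary rat cortical neurons on PEI-coated 48-well MEA plates (laminin added with cells at plating) (16 electrodes/well), exposed from plating day 0 with renewal at DIV 5 and 9. Mean inter-burst interval averaged over bursting electrodes, AUC across days 5, 7, 9, 12; DMSO baseline.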

[12] = CCTE_Shafer_MEA_dev_active_electrodes_number: CCTE's Neural Network Formation Assay for Number of Active Electrodes, Shafer Lab (AID 2284040);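 also: potency for loss of active electrodes versus DMSO so lower counts are hits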
How it was run: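 Counts electrodes per well firing at least 5 spikes/min, recorded on days 5, 7, 9 and 12 in rat cortical cultures dosed continuously from plating (treatment refreshed DIV 5, 9). Value is the area under the curve over recordings, fitted downward relative to DMSO.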

Estrogen receptor (Homo sapiens), sequence (P03372 whole entry, looked up): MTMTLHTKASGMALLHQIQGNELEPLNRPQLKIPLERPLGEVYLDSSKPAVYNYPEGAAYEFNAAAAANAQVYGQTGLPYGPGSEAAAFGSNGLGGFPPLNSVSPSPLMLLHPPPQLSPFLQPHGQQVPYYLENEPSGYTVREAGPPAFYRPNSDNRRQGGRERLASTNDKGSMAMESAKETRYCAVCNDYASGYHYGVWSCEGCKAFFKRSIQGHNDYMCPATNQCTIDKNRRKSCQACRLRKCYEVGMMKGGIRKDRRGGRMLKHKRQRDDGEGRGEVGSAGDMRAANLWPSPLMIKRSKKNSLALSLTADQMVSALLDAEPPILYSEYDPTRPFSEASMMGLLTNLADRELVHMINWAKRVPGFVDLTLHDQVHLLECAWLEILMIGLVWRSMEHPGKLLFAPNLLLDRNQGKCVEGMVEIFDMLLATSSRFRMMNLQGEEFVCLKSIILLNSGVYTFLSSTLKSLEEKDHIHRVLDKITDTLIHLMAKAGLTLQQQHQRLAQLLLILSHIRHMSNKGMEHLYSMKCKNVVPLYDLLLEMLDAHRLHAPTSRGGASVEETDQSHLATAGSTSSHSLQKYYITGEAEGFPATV

CC(C)(C)NC(=O)[C@H]1CC[C@H]2[C@@H]3CC[C@H]4NC(=O)C=C[C@]4(C)[C@H]3CC[C@]12C
outcome [1]: inactive

CC(C)c1cc(C(C)C)cc(C(C)C)c1
outcome [2]: inactive | outcome [3]: inactive | outcome [4]: inactive | outcome [1]: inactive

CCCCCCCCC(CO)CCCCCC (stereo not drawn)
outcome [2]: inactive | outcome [3]: inactive | outcome [1]: inactive

O=C(O)c1cc(O)c2ccccc2c1O
AC50 [4]: 56.4 µM (active) | outcome [1]: inactive

C=C1C[C@H]2[C@@H]3C=C(C)C4=CC(=O)CC[C@]4(C)[C@H]3CC[C@]2(C)[C@@]1(OC(C)=O)C(C)=O
outcome [2]: inactive | outcome [3]: inactive | outcome [4]: inactive | outcome [1]: inactive

Cc1ccc([N+](=O)[O-])cc1N
outcome [2]: inactive | outcome [3]: inactive | outcome [1]: inactive

O=S(=O)(O)c1ccc(N=Nc2c(O)ccc3ccccc23)cc1
outcome [3]: inactive | AC50 [4]: 72.8 µM (active) | outcome [1]: inactive

CCCCCC[C@@H](O)C/C=C\CCCCCCCC(=O)OCC(O)CO (stereo partly drawn)
outcome [2]: inactive | outcome [3]: inactive | outcome [4]: inactive | outcome [1]: inactive

CCCCCCCCCCCCCC(=O)OC(C)C
outcome [2]: inactive | outcome [3]: inactive | outcome [1]: inactive

CC1(C)[C@@H]2CC[C@@]1(C)C(=O)C2
outcome [2]: inactive | outcome [3]: inactive | outcome [1]: inactive

CCCCCCOc1ccc(N)cc1
outcome [2]: inactive | AC50 [3]: 53.9 µM (active) | AC50 [1]: 42.7 µM (active)

CCCCCCCCCCCCc1ccc(O)cc1
AC50 [2]: 0.804 µM (active) | AC50 [3]: 1.01 µM (active) | AC50 [4]: 86.1 µM (active) | outcome [1]: inactive

C=CCOC(=O)c1ccc(C(=O)OCC=C)c(C(=O)OCC=C)c1
outcome [2]: inactive | outcome [3]: inactive | outcome [1]: inactive

C=C[C@@]1(C)CC(=O)[C@]2(O)[C@@]3(C)[C@@H](O)CCC(C)(C)[C@@H]3[C@H](O)[C@H](OC(C)=O)[C@@]2(C)O1
outcome [3]: inactive | outcome [4]: inactive | outcome [1]: inactive

O=C(O)c1ccc2c(c1)C(=O)OC2=O
outcome [2]: inactive | outcome [3]: inactive | outcome [1]: inactive

Cc1noc(NS(=O)(=O)c2ccc(N)cc2)c1C
outcome [5]: inactive | outcome [6]: inactive | outcome [7]: inactive | outcome [8]: inactive | outcome [9]: inactive | AC50 [10]: 24.1 µM (active) | outcome [11]: inactive

C[N+](C)(C)CCCNS(=O)(=O)C(F)(F)C(F)(F)C(F)(F)C(F)(F)C(F)(F)C(F)(F)C(F)(F)C(F)(F)F
AC50 [5]: 4.93 µM (active) and 2.98 µM (active) | AC50 [6]: 2.98 µM (active) and 4.47 µM (active) | AC50 [12]: 1.13 µM (active) and 1.65 µM (active) | outcome [7]: inactive | AC50 [8]: 1.55 µM (active) and 4.37 µM (active) | AC50 [9]: 2.98 µM (active) | outcome [9]: inactive | outcome [10]: inactive | AC50 [11]: 2.43 µM (active) and 4.96 µM (active)

CO[Si](C)(C)OC
outcome [2]: inactive | outcome [3]: inactive | outcome [1]: inactive

O=C(O)CCC(=O)O
outcome [2]: inactive | outcome [3]: inactive | outcome [4]: inactive | outcome [1]: inactive

CCCCNC(=S)NCCCC
outcome [2]: inactive | outcome [3]: inactive | outcome [1]: inactive

CCCCNS(=O)(=O)c1ccc(C)cc1
outcome [2]: inactive | outcome [3]: inactive | AC50 [1]: 0.0002 µM (active)

CC(C)=CCCC(C)=CC#N
outcome [2]: inactive | outcome [3]: inactive | outcome [1]: inactive

CC1=NN(c2ccc(S(=O)(=O)O)cc2)C(=O)C1N=Nc1ccccc1 (stereo not drawn)
outcome [2]: inactive | outcome [3]: inactive | outcome [4]: inactive | outcome [1]: inactive

C[Si](C)(C)N[Si](C)(C)C
outcome [2]: inactive | outcome [3]: inactive | outcome [4]: inactive | outcome [1]: inactive

CC(=O)OCc1ccccc1
outcome [2]: inactive | outcome [3]: inactive | outcome [4]: inactive | outcome [1]: inactive

CCC(C)(O)CCCC(C)C (stereo not drawn)
outcome [2]: inactive | outcome [3]: inactive | AC50 [1]: 67.7 µM (active)

O=C(O)C1CCC(C(=O)O)CC1 (stereo not drawn)
outcome [2]: inactive | outcome [3]: inactive | outcome [1]: inactive

CCC1COC(=O)O1 (stereo not drawn)
outcome [2]: inactive | outcome [3]: inactive | outcome [4]: inactive | outcome [1]: inactive

CCCCCC(=O)OCC
outcome [2]: inactive | outcome [3]: inactive | AC50 [4]: 19.8 µM (active) | outcome [1]: inactive

O=C(O)/C=C/c1ccccc1
outcome [2]: inactive | outcome [3]: inactive | outcome [4]: inactive | outcome [1]: inactive
